Data reported in PubChem BioAssay (NCATS).
Records with an inconclusive call do not appear. Unmarked numbers belong to inactive results. The source made the active and inactive calls. Calls follow the shape of the dose curve; as a rule, active = well fitted inhibition curve with a large enough effect; inconclusive = small, poorly fitted or top-dose-only effect; inactive = flat fitted curve, though single readings scatter.

Columns and labels:
Assay in all cases: Cytotoxic Profiling of Annotated Libraries Using Quantitative High-Throughput Screening (AID 1296008); also: nearly all actives have a fitted effect of over 60% in size
Conditions in all cases: Five cell lines viability, CellTiter-Glo ATP luminescence, 48-72 h; max response: stronger effect = lower value
HaCat = system: HaCat
How it was run: (§1)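 Cytotoxicity was measured as CellTiter-Glo ATP luminescence, read after 10 min at room temperature. Compound treatment of the cells lasted 48 or 72 hr at 37 degrees Celsius in a qHTS format.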

KB-3-1 = system: KB-3-1
How it was run: as §1

NIH3T3 = system: NIH3T3
How it was run: as §1
% is scaled to controls: 0 for no effect and ±100 for the full control effect; potency is read from the fitted curve at half-maximal effect.

Work on O=C(CCc1ccccc1)N1CCC(O)(Cn2cnc3cc(Cl)ccc3c2=O)CC1 yielded a max response (HaCat) of -6.79%, a max response (KB-3-1) of -17% and a max response (NIH3T3) of -4.94%.
Compound CCCCc1ccc(C(=O)Nc2cc(-c3ccc(Cl)cc3)nn2-c2ccc(Cl)cc2)cc1 has a max response (HaCat) of -3.42%, a max response (KB-3-1) of -4.76% and a max response (NIH3T3) of -1.01%.
In the case of CC1(C)CC[C@]2(C(=O)O[C@@H]3O[C@H](CO)[C@@H](O)[C@H](O)[C@H]3O)CC[C@]3(C)C(=CCC4[C@@]5(C)C[C@@H](O)[C@H](O)C(C)(C)C5[C@H](O)C[C@]43C)[C@@H]2[C@@H]1O (some centres undefined), the max response (HaCat) is reported as 0.337%, the outcome (KB-3-1) is reported as “inactive” and the max response (NIH3T3) is reported as -3.1%.
In the case of C=C[C@@H]1[C@H](O[C@@H]2O[C@H](CO)[C@@H](O)[C@H](O)[C@H]2O)OC=C(C(=O)O)[C@H]1CCOC(=O)/C=C/c1ccc(O)c(O)c1, the max response (HaCat) is reported as -20.8%, the outcome (KB-3-1) is reported as “inactive” and the max response (NIH3T3) is reported as 0.24%.
OC[C@H]1O[C@@H](OCCc2ccc(O)cc2)[C@H](O[C@@H]2OC[C@](O)(CO)[C@H]2O)[C@@H](O)[C@@H]1O was tested, and the max response (HaCat) was 1.3%, the max response (KB-3-1) was 8.69% and the max response (NIH3T3) was -3.47%.
In the case of CCOC(=O)Nc1cc(-c2ccc(C)c(NS(C)(=O)=O)c2)nn2c(C)nnc12, the Potency (HaCat) is reported as 651 nM (active), the Potency (KB-3-1) is reported as 10300 nM (active) and the Potency (NIH3T3) is reported as 9200 nM (active).
COC(=O)C1=CO[C@@H](O[C@@H]2O[C@H](CO[C@@H]3O[C@H](COC(=O)/C=C/c4cc(OC)c(O)c(OC)c4)[C@@H](O)[C@H](O)[C@H]3O)[C@@H](O)[C@H](O)[C@H]2O)[C@@H]2C(CO)=CC[C@H]12 was tested, and the max response (HaCat) was 4.35%, the outcome (KB-3-1) was “inactive” and the max response (NIH3T3) was -2.41%.
Compound C[C@@H]([C@@H](O)c1ccc(O)cc1)N1CCC(O)(c2ccccc2)CC1 has a max response (HaCat) of -0.788%, a max response (KB-3-1) of -1.25% and a max response (NIH3T3) of 1.49%.
For O=[N+]([O-])c1cccc2[nH]c(CNc3nc(N4CCOCC4)nc4c3ncn4-c3ccsc3)nc12, the Potency (HaCat) was 461 nM (active), the Potency (KB-3-1) was 164 nM (active) and the Potency (NIH3T3) was 259 nM (active).
For CC(C)=CCC[C@](C)(O)[C@H]1CC[C@]2(C)[C@@H]1[C@H](O)CC1[C@@]3(C)CC[C@H](O)C(C)(C)C3[C@@H](O[C@@H]3O[C@H](CO)[C@@H](O)[C@H](O)[C@H]3O[C@@H]3OC[C@@H](O)[C@H](O)[C@H]3O)C[C@]12C (some centres undefined), the max response (HaCat) was -1.39%, the outcome (KB-3-1) was “inactive” and the max response (NIH3T3) was 1.41%.
In the case of C[C@@H]1CC[C@]2(C(=O)OC3OC(CO)C(O)C(O)C3O)CC[C@]3(C)C(=CCC4[C@@]5(C)CC[C@H](O)[C@](C)(C(=O)O)C5CC[C@]43C)C2[C@]1(C)O (some centres undefined), the max response (HaCat) is reported as -8.63%, the max response (KB-3-1) is reported as 4.37% and the max response (NIH3T3) is reported as -0.137%.
CC1(C)CC[C@]2(C(=O)OC3OC(CO)C(O)C(O)C3O)CC[C@]3(C)C(=CCC4[C@@]5(C)CC[C@H](OC6OC(C(=O)O)C(O)C(OC7OC(CO)C(O)C(O)C7O)C6O)C(C)(C)C5CC[C@]43C)C2C1 (some centres undefined) was tested, and the max response (HaCat) was -1.22%, the max response (KB-3-1) was -3.39% and the max response (NIH3T3) was 0.867%.
For O=C(CC1C(=O)Nc2ccccc21)OC[C@H]1O[C@@H](OCCc2ccc(O)cc2)[C@H](O)[C@@H](O)[C@@H]1O (some centres undefined), the max response (HaCat) was -16.5%, the outcome (KB-3-1) was “inactive” and the max response (NIH3T3) was -0.494%.
In the case of C[C@@H]1O[C@@H](O[C@H]2[C@H](O)[C@@H](C(=O)O)O[C@@H](O[C@H]3CC[C@@]4(C)C(CC[C@]5(C)C4CC=C4C6CC(C)(C)CC[C@]6(C(=O)O)CC[C@]45C)C3(C)C)[C@@H]2O[C@@H]2OC[C@@H](O)[C@H](O)[C@H]2O)[C@H](O)[C@H](O)[C@H]1O (some centres undefined), the max response (HaCat) is reported as -12.7%, the max response (KB-3-1) is reported as 9.7% and the max response (NIH3T3) is reported as 0.526%.
Work on C=C(CO[C@@H]1O[C@H](CO[C@@H]2OC[C@](O)(CO)[C@H]2O)[C@@H](O)[C@H](O)[C@H]1O)C1Cc2cc(C(C)=O)ccc2O1 (some centres undefined) yielded a max response (HaCat) of -0.415%, a max response (KB-3-1) of 7.61% and a max response (NIH3T3) of 3.36%.
With CC(=O)N[C@H]1[C@H](O[C@H]2CC[C@@]3(C)C(CC[C@]4(C)C3CC=C3C5CC(C)(C)CC[C@]5(C(=O)O)[C@H](O)C[C@]34C)C2(C)C)O[C@H](CO[C@@H]2OC[C@H](O)[C@H](O)[C@H]2O[C@@H]2OC[C@@H](O)[C@H](O)[C@H]2O)[C@@H](O)[C@@H]1O (some centres undefined) the max response (HaCat) was -6.42%, the max response (KB-3-1) was 4.32% and the max response (NIH3T3) was -13.2%.
C/C=C(\C)C(=O)O[C@@H]1CC2[C@@H](CC=C3C[C@@H](O[C@H]4C[C@H](OC)[C@H](O[C@H]5C[C@H](OC)[C@H](O[C@@H]6O[C@H](C)[C@@H](O[C@H]7C[C@H](OC)[C@H](O[C@@H]8O[C@H](CO)[C@@H](O)[C@H](O)[C@H]8O)[C@@H](C)O7)[C@H](OC)[C@H]6O)[C@@H](C)O5)[C@@H](C)O4)CC[C@@]32C)[C@@]2(O)CC[C@H](C(C)=O)[C@@]12C (some centres undefined) gave a max response (HaCat) of -4.54%, a max response (KB-3-1) of 8.46% and a max response (NIH3T3) of -3.87%.
CNC(=O)c1ccccc1Nc1nc(Nc2ccc(N3CCNCC3)cc2)ncc1Cl was tested, and the Potency (HaCat) was 9.2 nM (active), the Potency (KB-3-1) was 25.9 nM (active) and the Potency (NIH3T3) was 82 nM (active).
With O=C(/C=C\c1ccc(O)cc1)N[C@@H](Cc1ccc(O)cc1)C(=O)O the max response (HaCat) was -12.4%, the max response (KB-3-1) was 1.07% and the max response (NIH3T3) was -0.22%.
For COc1cc(/C=C/C(=O)O[C@H]2[C@H](O)[C@@H](CO)O[C@@]2(CO)O[C@H]2O[C@H](CO)[C@@H](O)[C@H](O)[C@H]2O)ccc1O, the max response (HaCat) was -4.81%, the max response (KB-3-1) was 1.78% and the max response (NIH3T3) was 1.81%.
CC(C)(O)/C=C/C1=CC(=O)[C@@](C)(O)C[C@H]1O was tested, and the max response (HaCat) was 4.28%, the max response (KB-3-1) was 7.85% and the max response (NIH3T3) was -2.07%.
Work on C=C1CCC2C(C)(C)CCC[C@]2(C)[C@H]1C/C=C(\CO)C(=O)C(=O)O (some centres undefined) yielded a max response (HaCat) of 3.5%, a max response (KB-3-1) of -9.53% and a max response (NIH3T3) of -2.57%.
C=C1C[C@]23C[C@H]1CC[C@H]2[C@@]12CC[C@H](O)[C@@](C)(C(=O)O1)[C@H]2[C@@H]3C(=O)O was tested, and the max response (HaCat) was -1.9%, the max response (KB-3-1) was 6.55% and the max response (NIH3T3) was 3.45%.
For C[C@@H]1CC[C@@]2(OC1)O[C@H]1C[C@H]3[C@@H]4CC=C5C[C@@H](O)CC[C@]5(C)[C@H]4CC[C@]3(C)[C@H]1[C@@H]2C, the max response (HaCat) was 4.49%, the max response (KB-3-1) was -3.17% and the max response (NIH3T3) was -1.68%.
Work on C[C@H]1CC(=O)Nc2cccc(-c3cnn(C(C)(C)C)c3)c2N1 yielded a max response (HaCat) of 4.21%, a max response (KB-3-1) of -8.91% and a max response (NIH3T3) of -7.27%.
CC(C)=CCC/C(C)=C/Cc1ccc(O)c(C2OC(=O)c3cc(C(=O)O)cc(O)c32)c1O (centres undefined) was tested, and the max response (HaCat) was -20.9%, the max response (KB-3-1) was -2.57% and the max response (NIH3T3) was 0.065%.
COC(=O)C1=CO[C@@H](O[C@@H]2O[C@H](CO)[C@@H](O)[C@H](O)[C@H]2O)[C@@H]2[C@@](C)(O)[C@@H](OC(=O)/C=C/c3ccc(O)cc3)C[C@]12O showed a max response (HaCat) of 1.25%, a max response (KB-3-1) of 0.0331% and a max response (NIH3T3) of 2.33%.
For Cc1cc(OCc2nnc(SC3CCCC3)n2-c2cccnc2)ccc1-c1ccc(S(C)(=O)=O)cc1, the Potency (HaCat) was 4610 nM (active), the Potency (KB-3-1) was 1460 nM (active) and the Potency (NIH3T3) was 10300 nM (active).
For C[C@@H]1O[C@@H](O[C@H]2[C@H](O[C@H]3[C@H](O)[C@@H](C(=O)O)O[C@@H](O[C@H]4CC[C@@]5(C)C(CC[C@]6(C)C5CC[C@]57OC[C@@]8(CCC(C)(C)CC85)[C@H](O)C[C@]76C)C4(C)C)[C@@H]3O[C@@H]3O[C@H](CO)[C@@H](O[C@@H]4OC[C@@H](O)[C@H](O)[C@H]4O)[C@H](O)[C@H]3O)O[C@H](CO)[C@H](O)[C@@H]2O)[C@H](O)[C@H](O)[C@H]1O (some centres undefined), the max response (HaCat) was 1.4%, the outcome (KB-3-1) was “inactive” and the max response (NIH3T3) was 2.61%.
For Cc1onc(C(=O)N2CCN(C(c3ccc(Cl)cc3)c3ccc(Cl)cc3)CC2)c1[N+](=O)[O-], the max response (HaCat) was 0.662%, the max response (KB-3-1) was -21.9% and the Potency (NIH3T3) was 731 nM (active).
In the case of C=C[C@]1(C)C=C2CCC3C(C)(CCC[C@@]3(C)C(=O)O)C2CC1 (some centres undefined), the max response (HaCat) is reported as -0.617%, the max response (KB-3-1) is reported as 8.11% and the max response (NIH3T3) is reported as -2.38%.
For O=C(O)Cc1cn(C2OCC(O)C(O)C2O[C@@H]2O[C@H](CO)[C@@H](O)[C@H](O)[C@H]2O)c2ccccc12 (some centres undefined), the outcome (HaCat) was “inactive”, the outcome (KB-3-1) was “inactive” and the max response (NIH3T3) was 2.49%.
With CC1OC(OC2C(O)C(OC3CCC4(C)C(CCC5(C)C4CC=C4C6CC(C)(COC7OC(CO)C(O)C(O)C7O)CC(O)C6(C)CCC45C)C3(C)C)OC(C(=O)O)C2O)C(O)C(O)C1OC1OCC(O)C(O)C1O (centres undefined) the max response (HaCat) was -5.35%, the outcome (KB-3-1) was “inactive” and the max response (NIH3T3) was -0.449%.
C[C@@H]1CCC2C(C)(C)[C@H](O)CC[C@]2(C)[C@@]12Cc1c(O)cc3c(c1O2)CNC3=O (some centres undefined) gave a max response (HaCat) of -68.6%, a max response (KB-3-1) of 9.73% and a max response (NIH3T3) of -63%.
With CN1CCN(C2CCC(n3cc(-c4ccc(Oc5ccccc5)cc4)c4c(N)ncnc43)CC2)CC1 (centres undefined) the Potency (HaCat) was 1030 nM (active), the Potency (KB-3-1) was 20600 nM (active) and the Potency (NIH3T3) was 326 nM (active).
C/C(=C\CC[C@@H](C)[C@H]1CC(O)[C@@]2(C)C3CC[C@H]4C(C)(C)[C@@H](OC5OCC(O)C(O)C5OC5OC(CO)C(O)C(O)C5O)CC[C@@]45C[C@@]35CC(O)[C@]12C)C(=O)O (some centres undefined) gave a max response (HaCat) of -0.726%, a max response (KB-3-1) of 6% and a max response (NIH3T3) of -27.1%.
For CCCn1c(=O)c2[nH]c(-c3ccc(OCC(=O)O)cc3)nc2n(CCC)c1=O, the max response (HaCat) was -4.84%, the outcome (KB-3-1) was “inactive” and the max response (NIH3T3) was -3.27%.
With C[C@@H]1O[C@@H](O[C@H]2[C@H](O)[C@@H](O)[C@H](OC3CCC4(C)C5CCC(C)(C(CO)OC6OC(CO)C(O)C(O)C6O)CC5=CCC4C3(C)C)O[C@@H]2CO)[C@H](O)[C@H](O)[C@H]1O (some centres undefined) the max response (HaCat) was -0.0812%, the max response (KB-3-1) was 0.989% and the max response (NIH3T3) was 3.8%.
